In ChEMBL document CHEMBL4513216, “Probing the Open Global Health Chemical Diversity Library for Multistage-Active Starting Points for Next-Generation Antimalarials” (ACS Infect Dis, 2020):
The whole screen tested about 69,000 compounds, of which about 8,600 (12%) showed an effect of 50% or more. For the sample, strong results were picked, then their nearest neighbours and some compounds at random.

Each compound was assayed on Plasmodium berghei (assay: Screen against P. berghei liver stage (PbLuc), transformed with Luciferase, at 10uM). Conditions: tested at 10 uM.
Type: functional, HepG2
With `Cc1nc2cc(=O)[nH]n2c(C)c1CC(=O)NCCCc1ccccc1` the INHIBITION was -4.3%.
`CCN(CC(=O)Nc1cc(Cl)ccc1C)C(=O)c1cnccn1` showed an INHIBITION of -25.9%.
For `N#Cc1cccc(S(=O)(=O)N2CCCCC2CCN2CCCC2=O)c1` (stereo unspecified), the INHIBITION was 20.1%.
For `CC(CN(C)C)Nc1nc(O)cc(Cc2ccccc2F)n1` (stereo unspecified), the INHIBITION was 39.3%.
In the case of `COc1cccc(N2CCN(C(=O)c3noc4c3CCCCC4)CC2)c1`, the INHIBITION is reported as 10.1%.
`O=C(CCOc1ccc(Br)cc1)N1CCN(c2cnccn2)CC1` showed an INHIBITION of 43.2%.
Work on `COCCN1CCN(C(=O)N2CCCC2)Cc2ccc(C)nc21` yielded an INHIBITION of 62.5%.
`Cc1cc2cccc(C(=O)N3CCOC4(CNCCOC4)C3)c2o1` (stereo unspecified) was tested, and the INHIBITION was 30.5%.
With `c1ccc(-c2cc(CN3CCC(c4ccn[nH]4)CC3)on2)cc1` the INHIBITION was 73.5%.
`N#Cc1ccc(CN2CCN(c3cncc(Cl)n3)CC2=O)cc1` showed an INHIBITION of -5.33%.
Compound `O=C(C1=CCCC1)N1CCC2(CC1)CC(Oc1cccnc1)CO2` (stereo unspecified) has an INHIBITION of 41.3%.
In the case of `CCCN1CCC(NC(=O)NCCc2nc(CC)c(C)s2)CC1`, the INHIBITION is reported as 26.8%.
In the case of `CCOCC1CN(Cc2ccsc2)Cc2cnn(C)c21` (stereo unspecified), the INHIBITION is reported as 36.2%.
Work on `O=C(NC[C@H]1OC[C@@H](NC2CCNCC2)[C@@H]1O)C1CCCC1` yielded an INHIBITION of 24.5%.
In the case of `O=C(Cc1ccccc1Cl)NCCN1CCC(c2cccs2)CC1`, the INHIBITION is reported as 56.6%.
`Cc1noc([C@@]23CCO[C@@H]2CCN(S(=O)(=O)c2cccnc2)C3)n1` gave an INHIBITION of 44.8%.
With `Cn1cc(N2C(=O)CC[C@@H]3[C@H]2CCN3CC2CCOCC2)cn1` the INHIBITION was 8.52%.
`Cc1cc(C(=O)NC2CCCc3c2cnn3-c2cccc(C)c2C)[nH]n1` (stereo unspecified) showed an INHIBITION of 91%.
In the case of `COc1ccc(CN2CCN(Cc3nccn3C)C(C)C2)cc1F` (stereo unspecified), the INHIBITION is reported as -85.6%.
With `CCS(=O)(=O)c1ccccc1N1CCC(NC(=O)c2ccc[nH]2)CC1` the INHIBITION was 18.4%.
With `CC1(C)CC1(C(=O)N1CC(c2cccnc2)C1)c1ccccc1F` (stereo unspecified) the INHIBITION was 28.7%.
For `Cn1nc(-c2ccc(Cl)cc2)c(Br)c1C(=O)O`, the INHIBITION was 65.6%.
Compound `COC(=O)CCCn1ccnc1-c1ccc(OC)c(F)c1F` has an INHIBITION of 43.9%.
In the case of `CNCC(=O)N1CCCC1c1cncc(Oc2ccc(F)cc2)n1` (stereo unspecified), the INHIBITION is reported as 38.2%.
In the case of `O=C(NCCc1ccncc1)[C@@H]1CC[C@@H]2[C@@H](CCN2Cc2ccco2)O1`, the INHIBITION is reported as 31.7%.
In the case of `O=C(c1ccc2[nH]nnc2c1)N1CC[C@H](O)[C@]2(CCCO2)C1`, the INHIBITION is reported as 1.62%.
Work on `O=C1CC(NS(=O)(=O)c2cccc(F)c2)CN1` (stereo unspecified) yielded an INHIBITION of 10.7%.
Work on `Cc1cc(-c2cnc(NC3CCCC3)nc2-c2ccc(C)o2)on1` yielded an INHIBITION of 11.1%.
`Cc1cccc(CN2CCC(N(C)Cc3nnc(C4CC4)n3C)C2)c1` (stereo unspecified) showed an INHIBITION of 38.5%.
Work on `O=C(NCC(=O)N1CCCC1Cc1cccc(F)c1)c1ccccn1` (stereo unspecified) yielded an INHIBITION of -6.51%.
In the case of `COc1cc(N2CC[C@@H](O)[C@@H]2Cc2ccccc2)ncn1`, the INHIBITION is reported as 92.8%.
`O=C(c1cccc(F)c1)N1CCOC(c2nc(-c3ncccn3)no2)C1` (stereo unspecified) was tested, and the INHIBITION was 13.1%.
`NC(=O)CC1CCCN(c2cncc(OCc3ccccc3)n2)C1` (stereo unspecified) gave an INHIBITION of 27.6%.
Compound `CS(=O)(=O)c1cncnc1C1CCCN(C(=O)Cc2ccccc2F)C1` (stereo unspecified) has an INHIBITION of 17.985%.
Compound `CC(=O)NCCOc1cccc(Br)c1` has an INHIBITION of 48.8%.
Compound `O=C(c1ccnnc1)N1C[C@H]2CCC[C@@]2(COCC2CCOCC2)C1` has an INHIBITION of 43.8%.
Compound `Cc1cc(C2CCC2)nc(N2CCC3(CCNC(=O)CC3)CC2)n1` has an INHIBITION of -32.5%.
For `NCCC1CN(c2nc(-c3ccccc3)nc3c2CCNC3)CCO1` (stereo unspecified), the INHIBITION was 38.2%.
Compound `Cc1cc(C(F)(F)F)c2c(C3CCN(S(=O)(=O)N(C)C)CC3)noc2n1` has an INHIBITION of 60.8%.
Compound `COc1ccc(C(C)C)cc1C1CC(=O)NCc2nc(N(C)C)sc21` (stereo unspecified) has an INHIBITION of 52.2%.
In the case of `CS(=O)(=O)CC1(CNc2c(C#N)cnc3ccc(Cl)cc23)CC1`, the INHIBITION is reported as -14.1%.
`CC(C(=O)Nc1ccnn1C(C)C)N1CCN(Cc2ccccc2)CC1` (stereo unspecified) gave an INHIBITION of -8.07%.
Work on `CC(C)NC(=O)CC1CC2(CCN(S(C)(=O)=O)CC2)c2ccccc21` (stereo unspecified) yielded an INHIBITION of 18.5%.
Compound `Fc1ccc(CN2CCO[C@H]3[C@H](OCCN4CCCC4)CC[C@@H]32)cc1` has an INHIBITION of 15.1%.
`COCCN1C(=O)[C@@H]2CC[C@H]1CN(Cc1nnc(C3CC3)o1)C2` showed an INHIBITION of 16.2%.
In the case of `Cc1nc2n(n1)CC(Nc1nc(-c3ccccc3)no1)CC2` (stereo unspecified), the INHIBITION is reported as -6.51%.
With `CCn1cnnc1C1CCN(C(=O)c2ccc3cc[nH]c3c2)CC1` the INHIBITION was 30.8%.
Work on `COc1ccc(-n2nnc(C(=O)O)c2-c2ccccn2)cc1` yielded an INHIBITION of 32.2%.
Compound `O=S(=O)(Cc1ccccc1)c1nnc(N2CCOCC2)s1` has an INHIBITION of 0%.
`CCc1ncnc2c1CCN(C(=O)c1ccccn1)CC2` gave an INHIBITION of -0.813%.
Compound `c1cnn(CC2CN(c3ncnc4c3CCC4)CCO2)c1` (stereo unspecified) has an INHIBITION of -7.17%.
In the case of `CN(CCCc1ccccc1)C(=O)c1cn2c(n1)CNCC2`, the INHIBITION is reported as 61.9%.
`Cc1cc(N(C)C)nc(C2(C)CCCN2CC(N)=O)n1` (stereo unspecified) showed an INHIBITION of 18.8%.
Compound `O=C(c1ccnnc1)N1CCN(Cc2ccncc2)c2ncccc2C1` has an INHIBITION of 23.3%.
With `Cc1nn(C)c(C)c1CN(C)c1nc(C2CCCC2)nc2c1cnn2C` the INHIBITION was 42.6%.
For `CSc1ccc(-c2noc(CN(CC(C)C)CC(C)C)n2)cc1`, the INHIBITION was 65.8%.
Work on `NC(=O)C1CCN(C(=O)c2cc(S(=O)(=O)N3CCCC3)cs2)CC1` yielded an INHIBITION of 56.3%.
Work on `CN(C)CCN1CCOCC2(CCCN(C(=O)Cc3ccccc3)C2)C1` (stereo unspecified) yielded an INHIBITION of 29%.
`NC(=O)NC(=O)C(c1ccccc1)N1CCN(Cc2ccsc2)CC1` (stereo unspecified) gave an INHIBITION of 4.52%.
`O=S(=O)(c1cccs1)N1CCN(Cc2nc(-c3ccco3)cs2)CC1` was tested, and the INHIBITION was 57.1%.
Compound `Cc1cccc(OCC(=O)NS(=O)(=O)Cc2ccccc2)c1` has an INHIBITION of 22.9%.
Compound `CNc1snc(C)c1C(=O)N1CCC(Nc2ccc(C)nn2)CC1` has an INHIBITION of 1.15%.
`CCn1nc(C)cc1C(=O)N1C[C@@H]2C[C@@H](C)O[C@@H]2C1` was tested, and the INHIBITION was 1.7%.
`CCC1COCCN1C(=O)NCc1nccn1Cc1ccccc1` (stereo unspecified) was tested, and the INHIBITION was 40.7%.
In the case of `CCCn1ncc(CN(Cc2ccsc2)Cc2ccco2)c1C`, the INHIBITION is reported as 13%.
`COCCN1CCCC2(CCN(c3nc(C)nc4ccsc34)C2)C1=O` (stereo unspecified) showed an INHIBITION of 41.8%.
Work on `COCCC(=O)N1CCCC(CCC(=O)Nc2ccc(Cl)cc2)C1` (stereo unspecified) yielded an INHIBITION of 57.2%.
`O=C(Cc1ccccc1)N1CCOC(c2nc(-c3ncccn3)no2)C1` (stereo unspecified) gave an INHIBITION of -20.2%.
`Cc1nc(C(=O)N2CCN(S(C)(=O)=O)CC2)c(-c2cccc(F)c2)s1` showed an INHIBITION of 17.7%.
`COc1ccc(-n2ccc(C(=O)NCCn3ccnc3)n2)cc1` showed an INHIBITION of 5.9%.
With `O=C(CCN1C(=O)CCC1=O)Nc1cnn(-c2ccccc2Cl)c1` the INHIBITION was 28.5%.
`O=C(NCCO)C1CN(c2cncnc2)CCO1` (stereo unspecified) gave an INHIBITION of 3.91%.
Work on `Cc1nc(CN2CCO[C@@H]3CN(C(=O)NC(C)C)CC[C@@H]3C2)cs1` yielded an INHIBITION of 36.4%.
In the case of `Cn1ccnc1C(O)c1ccccc1N1CCN(Cc2ccsc2)CC1` (stereo unspecified), the INHIBITION is reported as 53.75%.
`CCS(=O)(=O)N1CCC2(CN(c3ccsc3)C(=O)CN2C)C1` (stereo unspecified) gave an INHIBITION of 1.9%.
Compound `CN(C)C(=O)CNC(=O)c1nc(C2CC2)n(-c2ccccc2Cl)n1` has an INHIBITION of -20.8%.
